Results as given in PubChem BioAssay AID868 (SRMLSC, 2007).
The campaign covered roughly 190,000 compounds. About 3,500 (1.8%) were called active.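 How the source made its calls: active means inhibition above a set limit, 3 SD over mean compound inhibition (cut at about 8.4% in these data); inactive means the rest.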 What follows is part of a selection rich in actives, with near analogues and random picks from the rest.

Assay: RAM signaling blockers in budding yeast – dse1pr::URA3 reporter, 5-FOA selection, primary screen (AID 868);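 further: 0% = DMSO-only wells with no growth and 100% = 10 µM 1-NA-PP1 full growth; inhibition rescues growth on 5-FOA so higher OD means more RAM inhibition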
Settings: S. cerevisiae dse1pr::URA3 reporter, 5-FOA growth OD615, 2 d; at 50 µM; stronger effect = higher value; analog-sensitive cbk1-as2 kinase mutant strain

inhibition, active:
Cc1ccc(CCC(=O)Nc2ncc(Cc3cc(Cl)ccc3Cl)s2)o1 14%
COc1cccc(NC(=S)NC(=O)c2c(Cl)c(C)nn2C)c1 8.92%
CCOC(=O)c1cc2sccc2n1Cc1ccc(C#N)cc1 8.47%
N#Cc1ccc(-c2ccc(F)cc2)nc1Sc1ccccc1 9.92%
CCOC(=O)CSc1nc2c(sc(=S)n2CCc2ccccc2)c(=O)n1Cc1ccco1 10.1%
Cn1c2ccccc2c(=O)c2c(O)cccc21 11.3%
Cc1cc(C)cc(NS(=O)(=O)c2ccc(Oc3ncc(C(F)(F)F)cc3Cl)cc2)c1 10.7%
COc1ccc(CCNC2=C(Cl)C(=O)N(Cc3ccccc3)C2=O)cc1OC 8.57%
Cc1ccc(N=Cc2c(O)n(-c3nccs3)c(=O)c3ccccc23)c(C)c1 8.99%
COc1ccccc1-n1c(=S)[nH]c2c(sc(=S)n2-c2ccc(C)cc2C)c1=O 9.12%
CC(C)=CCCC1(C)C=Cc2c(ccc3c2[nH]c2cc(O)c(C)cc23)O1 (configuration not stated) 21.4%
N#Cc1nc(Cc2cccc3ccccc23)oc1NCc1ccc2c(c1)OCO2 11%

inhibition, inactive:
CCOc1ccccc1NC(=O)CCc1ccc(C)o1 1.75%
CCc1ccc(/C=C2\SC(N3CCOCC3)=NC2=O)cc1 2.12%
COc1cccc(/C=N/NC(=O)CNC(=O)c2ccc(S(=O)(=O)N3CCOCC3)cc2)c1OC 1.56%
C=CCn1cc(-c2cccc(C(F)(F)F)c2)cc(C#N)c1=O 1.24%
Cc1ccc(Cl)cc1NC(=O)COC(=O)C1CCCCC1 1.91%
CCOC(=O)CSc1nnc(-c2cccc(Br)c2)o1 -0.68%
CC1CCN(c2ccc([N+](=O)[O-])cc2C(N)=O)CC1 1.09%
O=C(CSc1ccc([N+](=O)[O-])cn1)Nc1ccc(N2CCOCC2)cc1 2.94%
NC(=O)C[n+]1cccc(C(N)=O)c1 1.51%
CN1CCC(=NNC(=O)CN(c2cccc(Cl)c2)S(C)(=O)=O)CC1 -0.4%
Cc1n[nH]c(=O)n1-c1ccc(C(C)C)cc1 0.86%
COc1ccc(CCNC(=O)CC2SC(=Nc3cc(C)cc(C)c3)NC2=O)cc1OC (configuration not stated) 1.51%
COCC(C)NCc1cc(Br)ccc1OC (configuration not stated) 1.56%
CCOc1ccc(C(=O)Nc2cccc(-c3ccc4nncn4n3)c2)cc1 3.23%
COc1ccc(C(=O)Nc2ccc(S(=O)(=O)NC(C)C)cc2)cc1 1.59%
O=C(O)CSc1nccc2ccccc12 0.52%
COc1ccccc1NC(=O)CN1CCN(S(=O)(=O)c2ccc(Br)cc2)CC1 0.23%
COc1ccccc1N1CCN(C(=O)c2cc3c(-c4ccc(Cl)cc4)nn(C)c3s2)CC1 5.62%
CC(C)c1csc(CN2CCC(CO)(Cc3ccccc3)CC2)n1 1.22%
Cc1ccc(C(=O)NC(=S)Nc2ccccc2C)cc1 -0.37%
O=C(COC(=O)/C=C/c1cn(-c2ccccc2)nc1-c1cccnc1)Nc1ccc(Cl)cc1Cl 2.97%
CC(NC(=S)NC1CCCCC1)C(c1ccccc1)N1CCOCC1 (configuration not stated) 0.28%
CC(C)(C)NC(=O)COC(=O)c1cc(Br)ccc1Cl -0.13%
O=C(N/N=C/c1ccc(OCc2ccccc2)cc1)c1ccc(O)cc1 1.57%
Cc1ccc(NC(=O)c2ccn(C(=O)Nc3ccccc3)n2)c(C)c1 1.13%
O=C(O)C1CCCN(S(=O)(=O)c2cccc3cccnc23)C1 (configuration not stated) 2.19%
Cc1nn(-c2ccccc2)c(C)c1/C=C/C(=O)OC(C)C(N)=O (configuration not stated) 1.08%
CCOC(=O)C1=C(C)N=C2c3ccccc3C(=O)C2C1c1ccc(Br)cc1 (configuration not stated) 1.62%
Cn1c(=O)c2c(ncn2CCc2ccccc2)n(C)c1=O 0.37%
Nc1ccccc1SCc1cc([N+](=O)[O-])cc2c1OCOC2 0.13%
Cc1ccc2[nH]c(C)c(CCNC(=O)NC3CCCCC3)c2c1 1.04%
COc1cc(NC(=O)COC(=O)CSc2ccc3ccccc3c2)c(C)cc1[N+](=O)[O-] 2.2%
COc1ccc(-c2nc3cc([N+](=O)[O-])ccc3o2)cc1OC 1.49%
COc1ccc(/C=C/C(=O)Nc2ccc3c(c2)OCCO3)cc1OC 1.12%
O=C(CCCN1C(=O)/C(=C/c2ccccc2)SC1=S)Nc1ccc(O)cc1 0.63%
O=C(CCCNS(=O)(=O)c1cccc2nsnc12)NCCN1CCN(c2ccccc2F)CC1 -1.28%
CC1Cc2ccccc2N1S(=O)(=O)c1c(N)n(C)c(=O)n(C)c1=O (configuration not stated) -1.31%
COc1ccc(-c2nc(-c3ccccc3)no2)c(OC)c1 -0.68%
O=C(Cc1coc2ccc3ccccc3c12)NCc1cccs1 1.23%
Cc1cc(C)c(C#N)c(SCC(=O)NN2CC(=O)N(c3ccccc3F)CC2=O)n1 1.88%
CCC(=O)Nc1c(S(=O)(=O)c2ccccc2)c2nc3ccccc3nc2n1Cc1ccccc1 2.78%
Cc1cccc(NC(=S)N2CCCC(c3nc4ccccc4[nH]3)C2)c1 (configuration not stated) 1.53%
Cc1cccc(NC(=O)Cn2c(=O)n(Cc3ccccc3)c(=O)c3c(C)c(C)sc32)c1 2.47%
COc1cccc(NC(=S)N(CCc2c(C)[nH]c3ccccc23)Cc2ccco2)c1 7.14%
O=C(NC(=S)Nc1ccc(S(=O)(=O)N2CCOCC2)cc1)c1ccccc1[N+](=O)[O-] 3.57%
